PMC5540273 (PLoS ONE, 2017)

Test system: PDGFRB
Conditions: concentration: 1 μM, replicates: in singlicate; n = 1
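Further: KINOMEscan kinase panel screen.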

Row | Structure (SMILES) | %Inh [%]
1 | CCn1c(-c2nonc2N)nc2c(C#CC(C)(C)O)ncc(OCCCCN)c21.O=C(O)C(F)(F)F.O=C(O)C(F)(F)F [GSK507274] | 25
2 | O=C(Nc1cccc(-c2nn3ccccc3c2-c2ccnc(Nc3cccc(C(F)(F)F)c3)n2)c1)c1c(F)cccc1F [GSK292658] | 97.3
3 | O=C(NC1CCN(c2ccnc(Nc3ccc(F)cc3)n2)C1)c1cc2ccccc2s1 (stereo not shown) [GSK1379716] | 28
4 | COc1cc(Nc2nccc(-c3c(-c4cccc(NC(=O)c5c(F)cccc5F)c4)nn4ncccc34)n2)cc(OC)c1OC [GSK327238] | 100
5 | COc1cccc(-c2ccc3c(NC(=O)C4CC4)n[nH]c3n2)c1 [SB-710903] | 34
6 | Cn1cc(-c2ccc3c(c2)CCN3C(=O)Cc2cccc(Cl)c2)c2c(N)ncnc21 [GSK2606590] | 100

Test system: PDPK1
Conditions: concentration: 1 μM, replicates: in singlicate; n = 1

Row | Structure (SMILES) | %Inh [%]
7 | FC(F)(F)c1ccc(/C=C/c2cncnc2Nc2ccc3[nH]c(Cc4ccccc4)nc3c2)cc1 [GW709199] | 0
8 | COc1ccc(Nc2nccc(NCCNC(=O)c3cc4ccccc4s3)n2)cc1 [GSK1379896] | 8
9 | Cl.Cl.NCC(NCc1ccc(-c2ccnc3[nH]ccc23)s1)c1ccccc1 (stereo not shown) [GSK1321565] | 0
10 | O=C(Nc1cccc(-c2nn3ncccc3c2-c2ccnc(Nc3ccccc3)n2)c1)c1c(F)cccc1F [GSK198271] | 0
11 | Cn1cc(-c2ccc3c(c2)CCN3C(=O)Cc2cccc(F)c2)c2c(N)ncnc21 [GSK2603358] | 0
12 | Nc1ncc(-c2cccnc2)c2scc(-c3ccc4c(c3)CCN4C(=O)Cc3ccccc3)c12 [GSK683281] | 21
13 | COC(=O)Nc1nc2cc(Oc3ccc(NC(=O)Nc4cc(C(F)(F)F)ccc4F)cn3)ccc2[nH]1.Cl.Cl [GW681170] | 0
14 | CCn1c(-c2nonc2N)nc2c(C#CC(C)(C)O)nc(OC[C@H](N)c3ccccc3)cc21 [GSK943949] | 0
15 | COc1ccc(Nc2nccc(N3CCC(NC(=O)Nc4cccc(OC)c4)C3)n2)cc1 (stereo not shown) [GSK1379742] | 15
16 | O=C(Nc1cccc(Oc2ccc3nc(NC(=O)C4CC4)cn3n2)c1)c1ccccc1C(F)(F)F | 0
17 | Fc1ccc(-c2ncn(C3CCNCC3)c2-c2ccnc(Oc3ccc(-c4ccccc4)cc3)n2)cc1 [SB-245391] | 21
18 | CC(=O)Nc1nc2cnc(Nc3cc(NC(=O)c4cccc(C5(C#N)CC5)c4Cl)ccc3C)nc2s1 | 1
19 | Clc1ccc(-c2nn3ncccc3c2-c2ccnc(Nc3ccc4c(c3)OCCO4)n2)cc1 [GW829116] | 0
20 | O=C(Nc1ccccc1F)NC1CCN(c2ccnc(Nc3ccc(F)cc3)n2)CC1 [GSK1379800] | 0
21 | c1ccc(-c2cnc3nccnn23)cc1 [AH20685] | 0
22 | COc1cc2c(cc1OCCN1CCNCC1)ncc1c3ccc(C#N)cc3[nH]c21 | 9
23 | COc1cccc(C2=C(Nc3ccc(Cl)c(C(=O)O)c3)C(=O)NC2=O)c1 [SB-390769] | 0
24 | O=C(O)C(F)(F)F.O=C(O)C(F)(F)F.O=c1[nH]ccc2nc(N[C@@H]3CCCNC3)nc(Nc3ccc(S(=O)(=O)N4CCOCC4)cc3)c12 [GSK2177277] | 100
25 | COc1cccc(NC(=O)NC2CCN(c3ccnc(Nc4cc(OC)c(OC)c(OC)c4)n3)C2)c1 (stereo not shown) [GSK1379763] | 0

Row | Structure (SMILES) | %Inh [%]
26 | O=c1[nH]cc(-c2ccc(N3CCOCC3)cc2)c2sc(-c3cn[nH]c3)cc12 [GSK2276055] | 0
27 | Nc1ncc(-c2ccc3nccc(-c4ccncc4)c3c2)cc1S(=O)(=O)N1CCOCC1 [GSK1627798] | 0
28 | Cl.c1ccc(-c2ccc3c(Nc4ccc5[nH]ncc5c4)ccnc3c2)nc1 [GW440137] | 0
29 | Cc1ccc(C)c(NC(=O)NC2CCN(c3ccnc(Nc4ccc(F)cc4)n3)C2)c1 (stereo not shown) [GSK1379720] | 0
30 | Cl.Cl.NCC(NC(=O)c1cc(-c2ccccc2)c(-c2ccnc3[nH]ccc23)s1)c1ccccc1 (stereo not shown) [GSK1321561] | 20
31 | Cc1occc1-c1ncc(OC[C@@H](N)Cc2c[nH]c3ccccc23)cc1-c1ccc2[nH]nc(C)c2c1.O=C(O)C(F)(F)F [GSK682037] | 0
32 | CN(c1ccc(NC(=O)Nc2cc(C(F)(F)F)ccc2F)cc1)c1ccnc(Nc2ccc(S(N)(=O)=O)cc2)n1 [GW809893] | 35
33 | CC(C)c1nc(-c2cccc(NS(=O)(=O)c3c(F)cccc3F)c2F)c(-c2ccnc(Nc3ccc(N4CCOCC4)nc3)n2)s1 [GSK2008607] | 0
34 | Cc1cccc(Nc2nc(N[C@H]3CCNC3)ncc2C(N)=O)c1.Cl [GSK2197149] | 7
35 | COc1cccc(C(=O)Nc2cccc(Oc3ccc4nc(NC(=O)C5CC5)cn4n3)c2)c1 | 0
36 | Cl.c1ccc(-c2ccc3c(Nc4ccc5[nH]ccc5c4)ccnc3c2)nc1 [GW440138] | 0
37 | CC(=O)N1CCN(c2ccc(Nc3nccc(-c4sc(C(C)C)nc4-c4cccc(NS(=O)(=O)c5cccc(Cl)c5)c4)n3)cn2)CC1 [GSK1660437] | 0
38 | CCn1c(-c2nonc2N)nc2c(C#CC(C)(C)O)ncc(OCCCCN)c21.O=C(O)C(F)(F)F.O=C(O)C(F)(F)F [GSK507274] | 0
39 | O=C(Nc1cccc(-c2nn3ccccc3c2-c2ccnc(Nc3cccc(C(F)(F)F)c3)n2)c1)c1c(F)cccc1F [GSK292658] | 0
40 | O=C(NC1CCN(c2ccnc(Nc3ccc(F)cc3)n2)C1)c1cc2ccccc2s1 (stereo not shown) [GSK1379716] | 0
41 | COc1cc(Nc2nccc(-c3c(-c4cccc(NC(=O)c5c(F)cccc5F)c4)nn4ncccc34)n2)cc(OC)c1OC [GSK327238] | 16
42 | COc1cccc(-c2ccc3c(NC(=O)C4CC4)n[nH]c3n2)c1 [SB-710903] | 0
43 | Cn1cc(-c2ccc3c(c2)CCN3C(=O)Cc2cccc(Cl)c2)c2c(N)ncnc21 [GSK2606590] | 40
